PLK1 PBD inh: inhibitors of human PLK1 polo-box domain binding; Potency, µM, usual class: inhibitors; AID 720504; Plk1 PBD binding of FITC phosphopeptide, fluorescence polarization; actives 2.8% (n = 360,000); further: series mostly up to about 57 µM; nearly all actives have a fitted effect of over 65% in size
DT40 TDP1 no CPT: qHTS for Inhibitors of human tyrosyl-DNA phosphodiesterase 1 (TDP1): qHTS in cells in absence of CPT; actives 15% (n = 420,000); DT40 Tdp1-/- hTDP1 cells, no CPT, ATP luminescence, 48 h; AID 686978, 2013; Potency, µM (doses to about 46.2 µM), actives largely listed as inhibitors; further: nearly all actives have a fitted effect of over 55% in size
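Camptothecin absent (DMSO only). Human TDP1-complemented DT40 knockout cells, 400 cells/well, 37 °C for minimum 48 hr; ATP measured via CellTiter-Glo, 30 min dark incubation, luminescence.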
VDR inh: blocks the human vitamin D receptor | AID 504847 | Potency, µM, actives largely listed as inhibitors | P11473 | VDR-SRC2-3 peptide fluorescence polarization, 2 h | actives 0.93% (n = 400,000)
Target sequence (P11473 whole entry, looked up): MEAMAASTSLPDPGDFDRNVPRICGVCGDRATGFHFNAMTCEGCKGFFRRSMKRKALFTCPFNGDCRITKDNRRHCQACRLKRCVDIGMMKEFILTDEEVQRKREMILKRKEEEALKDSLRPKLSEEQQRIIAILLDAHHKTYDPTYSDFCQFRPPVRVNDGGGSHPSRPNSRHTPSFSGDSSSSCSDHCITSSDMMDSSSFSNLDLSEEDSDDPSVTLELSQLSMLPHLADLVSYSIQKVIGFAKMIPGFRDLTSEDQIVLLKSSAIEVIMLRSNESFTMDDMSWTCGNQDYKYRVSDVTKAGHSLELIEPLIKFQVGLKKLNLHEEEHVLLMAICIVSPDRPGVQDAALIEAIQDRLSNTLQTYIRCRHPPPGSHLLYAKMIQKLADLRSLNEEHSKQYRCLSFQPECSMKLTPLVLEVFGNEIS
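VDR–SRC2-3 interaction, FP format. Cmpds 23 nl via pintool, brief spin, 2 h ambient incubation.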
TDP1 cell CPT: DT40-hTDP1 cell growth loss with CPT. chicken DT40 Tdp1-/-;hTDP1 cells + 20 nM CPT, ATP luminescence, 48 h. Potency, µM (top dose mostly 46.2 µM), hits mostly inhibitors. actives 12% (n = 420,000). AID 686979; further: nearly all actives have a fitted effect of over 55% in size
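Cell growth measured by CellTiter-Glo luminescence after a minimum 48 h, 37 C compound exposure with 20 nM CPT in Tdp1-knockout DT40 cells stably expressing hTDP1, seeded 400/well; qHTS titration format.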
KAT2A inh: inhibitors of human GCN5L2 histone acetyltransferase | actives 0.21% (n = 390,000) | GCN5L2 HAT assay, ThioGlo1 CoA-SH fluorescence | Potency, µM (highest dose often 58.9 µM), most hits filed as inhibitors
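Titration-based screen in which CoA formation is detected via maleimide probe ThioGlo1 (50uM) turning fluorescent on thiol reaction; substrates H3(1-25) 75uM and acetyl-CoA 70uM, GCN5L2 20nM, 20 min incubation at room temperature.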
TDP1 block: blocks human tyrosyl-DNA phosphodiesterase 1; AID 485290; actives 0.28% (n = 350,000); Potency, µM (doses to about 130 µM), actives largely listed as inhibitors; recombinant TDP1, AlphaScreen DNA substrate cleavage; further: nearly all actives have a fitted effect of over 40% in size
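Compounds were preincubated with Tdp1 (1 nM final) for 15 min at room temperature before substrate (15 nM final) started a 5 min reaction; beads (10 ug/ml final) were then added for 10 min before AlphaScreen detection.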
Large screens that a line does not name were inactive. Only some compounds are listed: those with a hit (about 18% of all), similar ones and a draw of the others. The call rests on the fitted dose curve; in most records, active means well fitted curve in the direction sought with a large enough effect; inconclusive means small, poorly fitted or top-dose-only effect, or another doubt; inactive means no such curve, though single readings can be large; an effect the other way counts as inactive or inconclusive.

CCOC(=O)c1c(/C=N/Nc2ccccc2)c2sc(C)cc2n1C	none (no result: PLK1 PBD inh, DT40 TDP1 no CPT, VDR inh, TDP1 cell CPT, TDP1 block)
O=C(Nc1cccc2ncccc12)c1ccco1	none
COc1ccc(CC(=O)Nc2ccc3nc(SC)sc3c2)cc1OC	DT40 TDP1 no CPT inconclusive
Cc1nn2c(NCCN3CCOCC3)c3c(nc2c1-c1ccccc1)CCCC3	DT40 TDP1 no CPT 5.8µM, TDP1 cell CPT 2.59µM (no result: TDP1 block)
CCc1ccc(CNC(=O)C2CCCN(S(=O)(=O)c3ccc4c(ccn4C)c3)C2)cc1 (configuration not stated)	DT40 TDP1 no CPT 14.6µM, TDP1 cell CPT 20.6µM (no result: PLK1 PBD inh)
CC(=O)Nc1ccc(S(=O)(=O)NCC2CCC(C(=O)N3CC(C)CC(C)C3)CC2)cc1 (configuration not stated)	DT40 TDP1 no CPT inconclusive (no result: TDP1 block)
CCOC(=O)[C@@H](N)CS	DT40 TDP1 no CPT inconclusive, VDR inh 39.8µM, TDP1 cell CPT inconclusive (no result: PLK1 PBD inh)
COc1ccc(NC(=O)c2c(-c3ccccc3)noc2C)c(OC)c1	none
Cc1ccccc1CN1N=C(/C=C/c2ccccc2)CCC1=O	DT40 TDP1 no CPT 23.1µM
CCN1C(=O)c2cccc3c(NC(=O)C(C)(C)C)ccc1c23	none
CN1/C(=C/c2cccc[n+]2CCO)Sc2ccccc21	DT40 TDP1 no CPT inconclusive, TDP1 cell CPT inconclusive (no result: TDP1 block)
CCOC(=O)c1c(NC(=S)Nc2ccccc2)sc2c1CCCCC2	none
Cc1ccc(NS(=O)(=O)c2ccc(NC(=O)c3ccc(Br)o3)cc2)c(C)c1	DT40 TDP1 no CPT 25.9µM, TDP1 cell CPT inconclusive
CCc1noc2c1/C(=N\O)CC(c1ccccc1)C2 (configuration not stated)	DT40 TDP1 no CPT 16.4µM, TDP1 cell CPT inconclusive
Cc1cccc(C(=O)Nc2cccc(C(=O)N/N=C/c3ccc4c(c3)OCO4)c2)c1	DT40 TDP1 no CPT 29.1µM, TDP1 cell CPT inconclusive
CCc1cccc(NC(=O)CSCc2nc3sc(C)c(C)c3c(=O)[nH]2)c1	none
COC(=O)C1=C(C)N(Cc2ccc(OC)c(OC)c2)C(=O)C1	PLK1 PBD inh 21.2µM, DT40 TDP1 no CPT inconclusive, TDP1 cell CPT inconclusive
Cc1cc(N(C)C)cc(C)c1C=O	none (no result: PLK1 PBD inh, VDR inh, KAT2A inh, TDP1 block)
O=C(O)c1cccc(-n2c(/C=C/c3ccc([N+](=O)[O-])cc3)nc3ccccc3c2=O)c1	TDP1 cell CPT inconclusive
CCCCCCn1c(=O)c(C(=O)N/N=C/c2cccc(F)c2)c(O)c2ccccc21	DT40 TDP1 no CPT 1µM, TDP1 cell CPT 0.92µM
COc1ccc(CCN(C)Cc2ccc(OC)c(OCc3ccccc3)c2)cc1OC	DT40 TDP1 no CPT 23µM, TDP1 cell CPT inconclusive
COc1ccc(CCN2C(=O)C3C4C=CC(C3C2=O)C2C(=O)N(CCc3ccc(OC)c(OC)c3)C(=O)C42)cc1OC (configuration not stated)	DT40 TDP1 no CPT inconclusive, TDP1 cell CPT 10µM
C/C(=N\NC(N)=S)c1ccc2c(c1)OCCO2	DT40 TDP1 no CPT inconclusive
O=C1c2ccc(Cl)cc2S(=O)(=O)c2cccc(C(=O)N3CCN(c4ncc(Br)cn4)CC3)c21	DT40 TDP1 no CPT 20.6µM, TDP1 cell CPT inconclusive
CCCn1c(=O)c(C(=O)N/N=C/c2ccccc2F)c(O)c2ccccc21	none
CC(C)(C)CN1CCC(Oc2cccc(C(=O)N3CCNC(=O)C3(C)C)c2)CC1	none
CON(C)C(=O)CCC1CCCN1C(=O)OC(C)(C)C (configuration not stated)	none
Cc1cc(C)n2c(Nc3ccc4c(c3)OCCO4)c(CC(C)C)nc2n1	DT40 TDP1 no CPT 12µM, TDP1 cell CPT 21µM (no result: VDR inh, KAT2A inh, TDP1 block)
COc1ccc2[nH]c3c(c2c1)CCN1C(=O)C(CC(=O)NCC24CC5CC(CC(C5)C2)C4)C[C@H](C(=O)N2CCCCC2)[C@@]31C (some centres not stated)	DT40 TDP1 no CPT 18µM, TDP1 cell CPT inconclusive
N#Cc1ccccc1CSCCNC(=O)Cc1c(F)cccc1Cl	none
COc1cc(/C=C(\C#N)C(=O)Nc2ccc(C(=O)O)cc2)ccc1OC(=O)c1cccc(F)c1	PLK1 PBD inh 23.8µM, VDR inh inconclusive, KAT2A inh inconclusive, TDP1 block 50.1µM
Cc1ccc(Cl)cc1N1CCN(S(C)(=O)=O)CC1	none
CCOc1ccc(-n2cc(-c3ccccc3)c3c(NCc4ccc(F)cc4)ncnc32)cc1	DT40 TDP1 no CPT 12µM, TDP1 cell CPT 18µM (no result: PLK1 PBD inh)
Nc1nc(N)c2cc(S(=O)(=O)c3ccc4ccccc4c3)ccc2n1	DT40 TDP1 no CPT 1.8µM, TDP1 cell CPT inconclusive (no result: VDR inh, KAT2A inh, TDP1 block)
O=c1c2ccccc2nc2c3ccccc3c(NCCN3CCOCC3)nn12	none (no result: PLK1 PBD inh, DT40 TDP1 no CPT, VDR inh, TDP1 cell CPT)
Cc1cc(NC(=O)c2ccc(Br)o2)ccc1NC(=O)c1ccco1	DT40 TDP1 no CPT 16.4µM, TDP1 cell CPT 14.6µM
COc1ccc2[nH]c(=O)c(CN(Cc3ccc4c(c3)OCO4)C(C)=O)cc2c1	TDP1 cell CPT inconclusive
O=C(NCc1cccnc1)C1CC(c2ccccc2O)=NO1 (configuration not stated)	none (no result: TDP1 block)
CCOC(=O)c1ccccc1NC(=O)COC(=O)C1CCCC1	none (no result: TDP1 block)
CC(=O)Nc1cccc(/C(C)=N/Nc2ccc(S(=O)(=O)Nc3ccccc3C(=O)O)cc2[N+](=O)[O-])c1	PLK1 PBD inh 24µM, VDR inh inconclusive (no result: KAT2A inh, TDP1 block)
O=C(C1CCC(=O)N(C2CCCC2)C1)N1CCC(Oc2ccccc2Cl)CC1 (configuration not stated)	DT40 TDP1 no CPT inconclusive, TDP1 cell CPT inconclusive
COc1ccc(CNC(=O)C2CC(c3ccc(OC)cc3)=NO2)cc1 (configuration not stated)	TDP1 cell CPT inconclusive
COc1cc2c(cc1OC)CN(C(=O)CSC1=NCCS1)CC2	DT40 TDP1 no CPT 21µM, TDP1 cell CPT inconclusive (no result: VDR inh, KAT2A inh, TDP1 block)
COC(=O)C1CCN(C(c2ccccc2Cl)c2sc3nc(-c4ccco4)nn3c2O)CC1 (configuration not stated)	none (no result: PLK1 PBD inh)
COc1cccc(C(=O)NCC(c2ccc(N(C)C)cc2)N2CCc3ccccc32)c1 (configuration not stated)	DT40 TDP1 no CPT inconclusive, TDP1 cell CPT 8.2µM (no result: PLK1 PBD inh)
N#CN1C2CCC1CC(O)(c1ccccc1)C2 (configuration not stated)	none (no result: VDR inh, KAT2A inh, TDP1 block)

High-throughput results from PubChem BioAssay.
